Test results as given in PubChem BioAssay (Tox21).
Inconclusive results are not listed. A number with no mark means an inactive call. Activity calls are given as the source filed them. Calls follow the shape of the dose curve; as a rule, active = well fitted activation curve with a large enough effect in the repeat runs; inconclusive = weak or mixed curves; inactive = flat fitted curve, though single readings scatter.

test: A CellTox Green Cytotoxicity Assay to monitor cytotoxicity in HepG2 cells - 40 hour (AID 1224879); conditions: CellTox Green fluorescence; series mostly up to 76.8 µM; cytotoxicity increase: at the top concentration; also: nearly all actives have a fitted effect of over 40% in size
How it was run: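 Measurements at 0, 8, 16, 24, 32 and 40 h of treatment captured CellTox Green fluorescence in HepG2 cells that had been co-plated with reagent and preincubated 5 h at 37 C/5% CO2.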
% is scaled to controls: 0 for no effect and ±100 for the full control effect; potency is read from the fitted curve at half-maximal effect.

Compared with `CC1=C(CC(=O)O)c2cc(F)ccc2/C1=C\c1ccc(S(C)(=O)=O)cc1`, `CN1CCC[C@@H]1Cc1c[nH]c2ccc(CCS(=O)(=O)c3ccccc3)cc12` is higher in “cytotoxicity increase” value: -17.7% [at 35.3 µM] for the first, -5.55% [at 35.3 µM] for the second.

First: CC(C)NCC(O)COc1ccc(CCOCC2CC2)cc1 (stereo unspecified)
Second: Cc1ccsc1C(=CCCN1CCC[C@@H](C(=O)O)C1)c1sccc1C
The “cytotoxicity increase” value of the first is higher: 8.76% [at 35.3 µM] for the first, -3.7% [at 35.3 µM] for the second.

First: O=C(O)[C@@H]1CSCN1
Second: CN1CCN(c2c(F)cc3c(=O)c(C(=O)O)cn4c3c2SCC4)CC1
The “cytotoxicity increase” value of the first is lower: -6.35% [at 35.3 µM] for the first, -3.3% [at 35.3 µM] for the second.

Compared with `CCCNC(C)C(=O)Nc1c(C)csc1C(=O)OC` (stereo unspecified), `CCC(=O)O[C@]1(C(=O)SCF)[C@H](C)C[C@H]2[C@@H]3C[C@H](F)C4=CC(=O)C=C[C@]4(C)[C@@]3(F)[C@@H](O)C[C@@]21C` is higher in “cytotoxicity increase” value: -25.2% [at 35.3 µM] for the first, 2.25% [at 35.3 µM] for the second.

First: NC1=NCC2c3ccccc3Cc3ccccc3N12 (stereo unspecified)
Second: CCN1CC(CCN2CCOCC2)C(c2ccccc2)(c2ccccc2)C1=O (stereo unspecified)
The “cytotoxicity increase” value of the first is higher: 0.618% [at 35.3 µM] for the first, -1.56% [at 35.3 µM] for the second.

Compared with `C1CCOC1`, `O=C1CCCc2ccccc21` is lower in “cytotoxicity increase” value: 0.211% for the first, -3.25% for the second.

Compared with `C=O`, `C=CCCC=C` is lower in “cytotoxicity increase” value: -6.25% for the first, -13.8% for the second.

Going from `COc1nc(C)nc(NC(=O)NS(=O)(=O)c2ccccc2OCCCl)n1` to `COC(=O)c1ccc(OC)cc1`, the “cytotoxicity increase” value falls from -2.07% to -14.3%.

Compared with `CC(C)O`, `CCCCCCC` is higher in “cytotoxicity increase” value: -1.15% for the first, -0.351% for the second.

Compared with `CCCCCCCOC(=O)CCC`, `CCCCCCCCOC(=O)CCCCCCCCC(=O)OCCCCCCCC` is lower in “cytotoxicity increase” value: -9.19% for the first, -11.2% for the second.

Going from `OCCN1CCN(CCO)CC1` to `CC1=CC(=O)CC(C)(C)C1=O`, the “cytotoxicity increase” value rises from 2.95% to 6.33%.

First: Cc1cc2nc(N)sc2cc1C
Second: Cc1ccc(C)c(N)c1
The “cytotoxicity increase” value of the first is lower: 1.38% for the first, 1.68% for the second.

With `CN1CCN(C2=Nc3ccccc3Oc3ccc(Cl)cc32)CC1` the Potency was 19 µM (active).

With `O=C(O)c1ccccc1Nc1cc(Cl)ccc1C(=O)O` the cytotoxicity increase was 28.2% [at 15.8 µM].
